Experimental data as given in the supplement of paper PMC10127200.
Counter-ions that a name gives are not always drawn.

What was measured:
Assay in all cases: Euclidean distance of Cell Painting phenotypic profile (signed KS, 77 features) to DMSO centroid (dimensionless distance); 5 or 10 uM (library dependent); higher = stronger phenotypic change vs DMSO (phenoactivity)
Conditions in all cases: 48 h
786-O = tested on: 786-O
In short: (§1)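 Phenoactivity is defined as the Euclidean distance from a compound profile to the median vehicle profile. Each profile comprised 77 Harmony features, scored as signed Kolmogorov-Smirnov statistics versus same-plate vehicle wells, then plate-position corrected, correlation-weighted and replicate-averaged at the top dose. Five cancer lines and one healthy fibroblast line were exposed to library compounds for 48 h at 10 or 5 uM (0.1% DMSO final).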

A549 = tested on: A549
In short: as §1

DU145 = tested on: DU145
In short: as §1

FB = tested on: FB
In short: as §1

HEPG2 = tested on: HEPG2
In short: as §1

OVCAR4 = tested on: OVCAR4
In short: as §1

Structure (SMILES) | Euclidean distance (786-O) | Euclidean distance (A549) | Euclidean distance (DU145) | Euclidean distance (FB) | Euclidean distance (HEPG2) | Euclidean distance (OVCAR4)
Cc1nc(N)sc1-c1ccnc(Nc2ccc(N3CCOCC3)cc2)n1 | 2.86 | 3.52 | 1.18 | 1.92 | 2.08 | 2.59
NCCS [Cysteamine HCl] | 0.86 | 0.424 | 0.624 | 1.02 | 0.897 | 1.07
CC1(C)CCC[C@]2(C)[C@H]3CC(=O)O[C@]3(C)CC[C@@H]12 [Sclareolide] | 1.98 | 1.52 | 1.35 | 0.844 | 1.58 | 1.36
C=C[C@](C)(O)CC[C@@H]1[C@@]2(C)CCCC(C)(C)[C@@H]2CC[C@@]1(C)O [Sclareol] | 0.617 | 0.762 | 0.574 | 0.717 | 0.546 | 1.39
CCN1C[C@H](C)n2c(c(O)c3c(=O)n(Cc4ccc(F)c(Cl)c4)nc(C(=O)NC)c32)C1=O | 1.08 | 0.61 | 1.05 | 0.927 | 0.645 | 1
COc1ccccc1OCCNCC(O)COc1cccc2[nH]c3ccccc3c12 (stereo not drawn) [Carvedilol] | 1.59 | 1.04 | 1.42 | 1.64 | 2.22 | 1.86
O=C(NCCS(=O)(=O)c1ccc(C(F)(F)F)cn1)c1ccc(Cl)cc1 | 0.975 | 1.54 | 1.57 | 0.817 | 0.723 | 1.18
CCCCCN(C)CCC(O)(P(=O)(O)O)P(=O)(O)O [Ibandronate sodium] | 1.42 | 1.09 | 0.856 | 1.59 | 1.38 | 1.49
NC(=O)[C@@H]1CC[C@@H]2CN1C(=O)N2OS(=O)(=O)O [Avibactam sodium] | 1.03 | 0.85 | 0.722 | 0.925 | 0.607 | 1.24
Nc1ccc(S(=O)(=O)Nc2ccnn2-c2ccccc2)cc1 [Sulfaphenazole] | 0.816 | 0.571 | 1.03 | 0.58 | 0.469 | 1.26
N[C@H](C(=O)O)[C@H](O)c1ccc(O)c(O)c1 [Droxidopa] | 0.967 | 0.876 | 0.724 | 0.744 | 1.01 | 0.873
C#CCN(C)CCCOc1ccc(Cl)cc1Cl [Clorgyline HCl] | 0.821 | 0.714 | 0.727 | 1.14 | 0.806 | 0.745
C[C@H]1O[C@@H](O[C@H]2[C@@H](O)C[C@H](O[C@H]3[C@@H](O)C[C@H](O[C@H]4CC[C@@]5(C)[C@H](CC[C@@H]6[C@@H]5C[C@@H](O)[C@]5(C)[C@@H](C7=CC(=O)OC7)CC[C@]65O)C4)O[C@@H]3C)O[C@@H]2C)C[C@H](O)[C@@H]1O [Digoxin] | 6.92 | 5.56 | 6.87 | 4.48 | 3.09 | 6.68
CC1(C)OCCn2c1nc1c(N3CCOCC3)nc(-c3cnc(N)nc3)nc12 | 2.79 | 2.94 | 2.05 | 4.44 | 2.32 | 2.93
CCCCc1nc(Cl)c(CO)n1Cc1ccc(-c2ccccc2-c2nnn[nH]2)cc1 [Losartan Potassium (DuP 753)] | 0.807 | 0.621 | 0.847 | 0.722 | 0.759 | 0.893
CN1CCN2c3ccccc3Cc3ccccc3C2C1 (stereo not drawn) [Mianserin HCl] | 2.29 | 2.41 | 0.876 | 2.86 | 1.34 | 2.29
CCCCCCc1ccc(O)cc1O [Hexylresorcinol] | 1.35 | 0.943 | 0.978 | 0.936 | 1.32 | 1.16
C[C@]12CCC(=O)C=C1CC[C@@H]1[C@@H]2C(=O)C[C@@]2(C)[C@H]1CC[C@]2(O)C(=O)CO [Cortisone] | 1.73 | 0.941 | 1.11 | 1.27 | 0.411 | 1
CCN1CCN(c2cc3c(cc2F)c(=O)c(C(=O)O)cn3C2CC2)CC1 [Enrofloxacin] | 0.875 | 1.1 | 0.711 | 0.933 | 0.992 | 1.67

Structure (SMILES) | Euclidean distance (786-O) | Euclidean distance (A549) | Euclidean distance (DU145) | Euclidean distance (FB) | Euclidean distance (HEPG2) | Euclidean distance (OVCAR4)
O=C(c1ccc(C(=O)N2CCC(N3CCCC3)CC2)c(Nc2ccccc2)c1)N1CCC(N2CCCC2)CC1 | 0.8 | 1.05 | 0.703 | 0.904 | 0.536 | 0.678
CCCN(CCC)CCc1cccc2c1CC(=O)N2 [Ropinirole HCl] | 1.32 | 1.01 | 0.736 | 1.3 | 0.483 | 1.2
O=C1c2cccc(O)c2C(=O)c2c(O)cccc21 [Danthron] | 1.02 | 0.914 | 1.19 | 0.924 | 0.868 | 1.12
CC(S)C(=O)NCC(=O)O (stereo not drawn) [Tiopronin] | 1.57 | 0.822 | 1.09 | 0.869 | 2.07 | 1.32
O=S(=O)(O)c1cc(O)ccc1O [Ethamsylate] | 0.716 | 0.847 | 0.74 | 1.11 | 0.713 | 1.57
Nc1nccc2c1ncn2C1C=C(CO)C(O)C1O (stereo not drawn) [3-Deazaneplanocin A (DZNeP)] | 2.28 | 1.27 | 1.19 | 2.71 | 1.23 | 1.72
COc1cc2c(cc1OC)[C@H]1C[C@@H](OC(=O)[C@@H](N)C(C)C)[C@H](CC(C)C)CN1CC2 [Valbenazine tosylate] | 0.826 | 0.503 | 1.01 | 0.778 | 0.752 | 1.05
COC(=O)N[C@H](C(=O)N[C@@H](Cc1ccccc1)[C@@H](O)CN(Cc1ccc(-c2ccccn2)cc1)NC(=O)[C@@H](NC(=O)OC)C(C)(C)C)C(C)(C)C [Atazanavir Sulfate] | 1.01 | 0.58 | 0.637 | 0.614 | 0.837 | 1.55
CCN(CC)CCOC(=O)c1ccc(N)cc1Cl [Chloroprocaine HCl] | 0.962 | 0.947 | 0.943 | 0.861 | 0.503 | 1.07
O=C(O)/C=C/c1ccc(O)cc1 [p-Coumaric Acid] | 1.47 | 0.995 | 0.894 | 0.846 | 1.05 | 0.854
Cc1nc2cccc(N)c2c(=O)n1C1CCC(=O)NC1=O (stereo not drawn) [Avadomide(CC-122)] | 0.872 | 1.22 | 1.16 | 1.02 | 0.382 | 0.966
Cc1ccccc1OCC(O)CO (stereo not drawn) [Mephenesin] | 0.824 | 0.804 | 0.895 | 1.13 | 0.549 | 1.86
CC(C)(C)NCC(O)c1ccc(O)c(CO)c1 (stereo not drawn) [Salbutamol] | 1.03 | 0.738 | 1.09 | 0.676 | 0.894 | 0.709
OC1CN(CCCOCCc2ccc3sccc3c2)C1 [Edonerpic maleate] | 0.947 | 0.582 | 0.87 | 1.18 | 0.525 | 0.97
COc1cc(CNC(=O)CCCC/C=C\C(C)C)ccc1O [Zucapsaicin] | 0.772 | 0.503 | 0.672 | 0.743 | 0.98 | 1.01
C=C1C[C@@]2(O)O[C@@]3(C[C@H]2C(C)C)[C@@H](C)CC[C@@H]13 [Curcumol] | 1.06 | 1.43 | 0.943 | 1.3 | 0.814 | 1.43
COCCOc1cnc2ccn([C@H](C)c3nnc4c(F)cc(-c5cnn(C)c5)cn34)c(=O)c2c1 | 1.01 | 1.18 | 1.5 | 1.29 | 1.39 | 1.46
CCCCCCCCCCCCC[N+](C)(C)Cc1ccccc1 [Benzalkonium chloride] | 2.54 | 2.29 | 2.89 | 1.54 | 2.12 | 2.53
C#C[C@]1(O)CC[C@H]2[C@@H]3CCC4=CCCC[C@@H]4[C@H]3C(=C)C[C@@]21CC [Desogestrel] | 0.933 | 0.431 | 0.928 | 0.753 | 0.742 | 0.826
